PubChem BioAssay
Results filed as inconclusive are left out. Calls of active or inactive are those of the source. Unless noted, no stated cut-off is given here; in the data, active means inhibition above about 30%; inactive means the rest.

What was measured:
[1] = Her2 expression decrease, cell viability multiplex – SKBR3 breast tumor cells, AlphaScreen, ATP viability, primary screen (AID 461;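 active means Her2 level under about 52% in both replicate screens, with viability over 70% of control, limit read from the data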;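 on Her2 level: lower value means less Her2 protein in the cells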;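 on viability: percent of carrier control wells set as 100% viability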); conditions: SKBR3 Her2 protein level, 18-24 h, measured here: SKBR3 viability, ATP luminescence, at 10 µM
[2] = target: Receptor tyrosine-protein kinase erbB-2 (Homo sapiens) (UniProt P04626); experiment: as above; conditions: 18-24 h, at 10 µM, stronger effect = lower value
Chain of Receptor tyrosine-protein kinase erbB-2 (Homo sapiens) (P04626 whole entry, looked up): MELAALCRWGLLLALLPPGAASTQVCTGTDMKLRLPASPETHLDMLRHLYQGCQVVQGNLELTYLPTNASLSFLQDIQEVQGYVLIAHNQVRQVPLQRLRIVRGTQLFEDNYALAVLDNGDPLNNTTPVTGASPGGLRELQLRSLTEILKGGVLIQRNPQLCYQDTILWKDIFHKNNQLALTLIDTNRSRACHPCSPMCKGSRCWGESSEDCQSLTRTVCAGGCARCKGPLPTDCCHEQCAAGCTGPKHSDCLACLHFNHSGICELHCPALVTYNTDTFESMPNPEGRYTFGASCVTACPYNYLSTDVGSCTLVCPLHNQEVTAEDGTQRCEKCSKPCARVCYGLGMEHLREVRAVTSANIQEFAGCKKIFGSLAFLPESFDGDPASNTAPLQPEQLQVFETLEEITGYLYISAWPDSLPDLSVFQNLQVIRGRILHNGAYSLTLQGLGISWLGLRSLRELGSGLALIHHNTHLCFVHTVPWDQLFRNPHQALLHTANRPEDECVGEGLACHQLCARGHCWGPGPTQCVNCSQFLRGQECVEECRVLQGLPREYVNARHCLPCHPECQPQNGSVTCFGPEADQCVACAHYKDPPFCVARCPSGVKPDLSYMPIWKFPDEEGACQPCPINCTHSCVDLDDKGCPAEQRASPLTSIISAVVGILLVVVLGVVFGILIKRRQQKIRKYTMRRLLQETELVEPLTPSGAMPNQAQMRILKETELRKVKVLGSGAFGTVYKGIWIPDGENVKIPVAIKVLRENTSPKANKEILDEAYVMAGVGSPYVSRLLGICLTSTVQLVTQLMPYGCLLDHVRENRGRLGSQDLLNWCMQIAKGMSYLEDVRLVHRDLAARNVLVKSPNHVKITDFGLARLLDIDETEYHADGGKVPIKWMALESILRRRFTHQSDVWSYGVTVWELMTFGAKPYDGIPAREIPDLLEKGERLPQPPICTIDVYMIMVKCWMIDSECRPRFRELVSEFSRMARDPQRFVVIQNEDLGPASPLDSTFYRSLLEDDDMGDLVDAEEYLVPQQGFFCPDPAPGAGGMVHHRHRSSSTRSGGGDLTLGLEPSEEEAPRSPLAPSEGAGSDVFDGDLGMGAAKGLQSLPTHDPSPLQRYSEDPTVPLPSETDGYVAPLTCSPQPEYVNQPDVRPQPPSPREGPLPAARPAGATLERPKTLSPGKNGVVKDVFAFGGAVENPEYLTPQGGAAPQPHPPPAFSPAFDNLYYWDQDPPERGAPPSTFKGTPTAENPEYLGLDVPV

[3] = reduced viability of SK-BR-3 breast cancer cells – cell-based, 24 h, human, pilot screen (AID 572;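 active means viability at or below 10% of carrier control in both of two separate runs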;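 further: compound exposure lasted between 18 and 24 h rather than exactly 24 h; 100% = carrier-treated control wells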); conditions: SK-BR-3 viability, CellTiter-Glo luminescence, at 10 µM, stronger effect = lower value
[4] = HUVEC growth inhibition – cell-based, human, primary screen (AID 575;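 active means viability at or below 30% in both replicate assays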;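 further: 100% = median of untreated cell wells with 0.1% DMSO on each plate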); conditions: HUVEC proliferation, CellTiter-Glo luminescence, 72 h; at 10 µM; stronger effect = lower value
[5] = H69AR cell proliferation blockers – human, duplicate replicates, primary screen (AID 580;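 active means viability at or under a set limit in both replicates, limit being median viability minus 3 SD, cut at about 48% in these data, passing the limit was not always enough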;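 further: 100% = mean luminescence of untreated wells and 0% = no signal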); conditions: H69AR lung tumor cells viability, ATP luminescence, 72 h; at 10 µM; stronger effect = lower value
[6] = MRP1 drug-resistance reversers in H69AR cells – cell-based, doxorubicin co-treatment, pilot screen (AID 601;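 active means viability loss from added drug above about 55%, and viability with drug at most 40%, in both replicates, limit read from the data, passing the limit was not always enough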); conditions: CellTiter-Glo, 72 h, at 10 µM; for differential viability (reversal): stronger effect = higher value
[7] = yeast transport mutant growth inhibition pilot in 384-well plates, post-Golgi transport modulator project (AID 636; in the data active means inhibition above about 31%); conditions: absorbance 615 nm, about 18 h, stronger effect = higher value
[8] = growth suppression of yeast trafficking mutant, preliminary HTS, modulators of trafficking downstream of Golgi apparatus project, 1536-format plate, OD 615 nm (AID 637); conditions: yeast transport mutant growth, absorbance 615 nm, 18 h; stronger effect = higher value
[9] = S. cerevisiae growth inhibition in permissive medium (OD615), pilot counter-assay for S. cerevisiae lifespan shortening project, permissive growth control (AID 705;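 active means growth inhibition above 25% in both replicates, a cutoff set 3 SD above the mean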); conditions: OD615, 24 h, at 10 µM, stronger effect = higher value
[10] = S. cerevisiae growth inhibition in restrictive medium, OD615, pilot screen, restrictive growth control, yeast lifespan reduction project (AID 706;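 active means growth inhibition above a set limit, 3 SD over mean compound inhibition, in both replicates, cut at about 43% in these data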;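 further: modified DeaD lifespan yeast strain shifted to restrictive glucose medium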); conditions: OD615, 48 h, at 10 µM, stronger effect = higher value
[11] = doxorubicin toxicity protection in MRP-1 cells – H69AR cells, CellTiter-Glo, duplicate, MRP-1 activator project, pilot screen (AID 807;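 active means viability increase at or above a cutoff of the median across tested compounds plus 3 SD, cut at about 8.5% in these data, passing the limit was not always enough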;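 further: compound pretreatment 18-22 h then 72 h combined with doxorubicin; 0% = doxorubicin alone and 100% = vehicle without doxorubicin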); conditions: H69AR viability with doxorubicin, CellTiter-Glo luminescence; at 10 µM; stronger effect = higher value
[12] = viability of HCT116 without oncogenic beta-catenin – human colon tumor cells, pilot screen (AID 823;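 active means cell viability at or below a set limit in both duplicate runs, the limit being the all-compound median minus 4 SD, cut at about 23% in these data, passing the limit was not always enough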;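 further: 0% = wells killed by 20 µM Hyamine and 100% = untreated DMSO cell wells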); conditions: HCT116 beta-catenin knockout viability, CellTiter-Glo, 60 h; at 10 µM; stronger effect = lower value
[13] = viability of PTEN-null HCT116 cells – cell-based, HCT116 clonal line, CellTiter-Glo, pilot screen (AID 824;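 active means viability at or below 27.92% in each of two runs, the all-compound median minus 4 SD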;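 further: 0% = 20 µM Hyamine control and 100% = vehicle cell control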); conditions: HCT116 PTEN-deleted viability, 60 h, at 10 µM, stronger effect = lower value
[14] = RAM pathway blockade in budding yeast – dse1pr::URA3 reporter, 5-FOA selection, pilot screen (AID 869;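 active means inhibition over a set limit, the all-compound mean plus 3 SD, in both replicate runs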;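 further: 0% = DMSO wells with no growth and 100% = 10 µM 1-NA-PP1 with full growth; RAM network block rescues cells from 5-FOA so hits raise OD615 growth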); conditions: S. cerevisiae dse1pr::URA3 5-FOA growth, OD615, 2 d; at 10 µM; stronger effect = higher value; strain carries analog-sensitive mutant Cbk1 kinase
[15] = RAM signaling pathway blockade in yeast – S. cerevisiae, Pdr1DBD-CYC8 efflux-inhibited sensitized strain, primary screen (AID 1298;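 active means RAM network inhibition above 8.4% in each of two replicates, 3 SD over the compound average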;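 further: 0% = DMSO untreated cells without growth and 100% = 10 µM 1-NA-PP1 full growth; higher means more yeast growth rescued from 5-FOA killing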); conditions: S. cerevisiae cbk1-as DSE1-URA3 strain, 5-FOA growth OD615, 2 d; at 50 µM; stronger effect = higher value
[16] = H69AR cells + 2 uM doxorubicin, measured here: viability with 2 uM doxorubicin, stronger effect = lower value
[17] = H69AR cells, compound alone cytotoxicity

Compound	viability [1] [%]	Her2 level [2]	viability [3]	viability [4]	viability [5]	differential viability (reversal) ([6]; H69AR cells + 2 uM doxorubicin)	viability [6, 16] [%]	viability [6, 17] [%]	inhibition [7]	inhibition [8]	growth inhibition [9]	growth inhibition [10]	viability increase [11]	viability [12]	viability [13]	inhibition [14]	RAM network inhibition [15]
CC(C)(C)NC(=O)CC(CC(=O)O)c1ccccc1 (stereo not drawn)	112	117% (inactive)	112% (inactive)	110% (inactive)	88.5% (inactive)	-8.51% (inactive)	97	88.5	-4.27% (inactive)	7.67% (inactive)	-11.7% (inactive)	3.69% (inactive)	-0.99% (inactive)	106% (inactive)	101% (inactive)	2.61% (inactive)	-1.67% (inactive)
CCOc1ccc(C2CC(c3cccc(OC)c3)Nc3nc(N)nn32)cc1 (stereo not drawn)	91.5	114% (inactive)	91.5% (inactive)	95.8% (inactive)	90.7% (inactive)	-2.32% (inactive)	93	90.7	3.85% (inactive)	5.5% (inactive)	5.33% (inactive)	13.6% (inactive)	-0.23% (inactive)	99% (inactive)	87.1% (inactive)	1.65% (inactive)	4.8% (inactive)
COC(=O)Cc1cc(=O)[nH]c(Nc2nc3ccccc3o2)n1	104	99.5% (inactive)	104% (inactive)	74.6% (inactive)	78.3% (inactive)	8.41% (inactive)	69.8	78.3	-1.03% (inactive)	-3.33% (inactive)	3.62% (inactive)	1.2% (inactive)	-2.4% (inactive)	102% (inactive)	97.9% (inactive)	1.03% (inactive)	5.31% (inactive)
CCOC(=O)N1CCC(Nc2nc3ccccc3n3cnnc23)CC1	94	89.5% (inactive)	94% (inactive)	85.8% (inactive)	87.1% (inactive)	5.21% (inactive)	81.9	87.1	-0.13% (inactive)	3.17% (inactive)	0.55% (inactive)	-10.8% (inactive)	-4.12% (inactive)	102% (inactive)	95.2% (inactive)	1.23% (inactive)	4.35% (inactive)
Cc1c(C(=O)OCCOC(C)C)[nH]c2c1C(=O)CC(c1ccco1)C2 (stereo not drawn)	81	73% (inactive)	81% (inactive)	50.2% (inactive)	38.3% (active)	-34.4% (inactive)	72.7	38.3	1.47% (inactive)	-4.59% (inactive)	-3.61% (inactive)	-3.07% (inactive)	-4.69% (inactive)	17.1% (active)	17.8% (active)	0.735% (inactive)	-1.95% (inactive)
Cc1ccc2oc(=O)c3cnn(CC(=O)NCCC(C)C)c3c2c1	84.5	102% (inactive)	84.5% (inactive)	95.2% (inactive)	88.1% (inactive)	15.4% (inactive)	72.6	88.1	-0.26% (inactive)	-1.67% (inactive)	2.22% (inactive)	-6.28% (inactive)	-1.72% (inactive)	105% (inactive)	100% (inactive)	1.22% (inactive)	6.67% (inactive)
COc1cc(NC(=O)CC(C)C)ccc1NC(=O)c1ccco1	94.5	93% (inactive)	94.5% (inactive)	103% (inactive)	109% (inactive)	15.9% (inactive)	93.1	109	-3.92% (inactive)	-9.68% (inactive)	-3.81% (inactive)	-1.97% (inactive)	-0.27% (inactive)	100% (inactive)	96.2% (inactive)	0.825% (inactive)	0.51% (inactive)
Cc1cc(C(N)=O)c2cc(Br)ccc2n1	95.5	95.5% (inactive)	95.5% (inactive)	109% (inactive)	91.2% (inactive)	8% (inactive)	83.2	91.2	-1.35% (inactive)	0.49% (inactive)	-1.99% (inactive)	-7.49% (inactive)	-2.23% (inactive)	98.3% (inactive)	96.5% (inactive)	0.94% (inactive)	0.89% (inactive)
CC(=O)Nc1ccc(S(=O)(=O)Nc2nc3c(s2)CCCC3)cc1	106	103% (inactive)	106% (inactive)	106% (inactive)	99.5% (inactive)	11.5% (inactive)	88	99.5	-8.93% (inactive)	-9.52% (inactive)	4.96% (inactive)	12.8% (inactive)	-1.41% (inactive)	95.1% (inactive)	90.7% (inactive)	1.9% (inactive)	2.5% (inactive)
